Source: PubChem (National Center for Advancing Translational Sciences (NCATS))
Sm TGR block = S. mansoni TGR enzyme inhibition; Q962Y6; purified TGR, DTNB reduction, TNB absorbance 405 nm; Potency, µM (series often up to 114 µM), for inactives: at the top dose activity change, negative = inhibition, hits mostly inhibitors; hit rate 3% among 360,000; AID 485364; note: potency is the fitted concentration of half-maximal effect; % is set by controls: 0 for no effect and ±100 for the full control effect; nearly all actives have a fitted effect of over 60% in size
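First, TGR (20 nM dispensed) and NADPH were mixed with compound. Second, a 15 min room-temperature incubation followed. Third, further NADPH and then DTNB were added to start the reaction. Finally, TNB absorbance was monitored kinetically.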
Shiga toxin inh = Shiga toxin inhibition | hit rate 9.2% among 290,000 | Vero cells, Shiga toxin protein synthesis inhibition reporter | inhibition, % at 38.7 µM; in the data active = inhibition mostly above about 28%, no sharp cut-off; inactive = mostly below about 43%; note: 0% is about no effect
Tb PYK inh = T. brucei pyruvate kinase inhibition; hit rate 0.12% among 410,000; Potency, µM (series often up to 76.8 µM), for the others: at the highest dose activity, negative = inhibition, hits mostly inhibitors; TbPYK enzyme, Kinase-Glo Plus ATP luminescence, 45 min; Q57TT1; note: potency is the fitted concentration of half-maximal effect; % is set by controls: 0 for no effect and ±100 for the full control effect; nearly all actives have a fitted effect of over 50% in size
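Glycolytic pyruvate kinase of T. brucei was incubated with substrate, test compound and 130 uM ADP for 45 minutes at room temperature. Luminescent Kinase-Glo Plus signal was measured after 10 minutes.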
Giardia FBPA inh = blocks Giardia fructose-bisphosphate aldolase activity. Potency, µM (top dose mostly 59.6 µM), for inactives: at the highest dose activity, negative = inhibition, actives largely listed as inhibitors. hit rate 0.71% among 290,000. AID 2451. purified Giardia FBPA. A8B2U2; note: potency is the fitted concentration of half-maximal effect; % is set by controls: 0 for no effect and ±100 for the full control effect; nearly all actives have a fitted effect of over 55% in size
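40 nM FBPA preincubated 10 min at RT with compound (up to 57.5 uM final), then substrate plus GAPDH/TPI/NAD/arsenate coupling and diaphorase/resazurin added. Fluorescence read after 20 min at RT, 525/598 nm.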
LmPK inh = blocks Leishmania mexicana pyruvate kinase activity; purified LmPK, Kinase-Glo ATP luminescence, 1 h; hit rate 0.37% among 290,000; AID 1721; Potency, µM (highest dose often 57.5 µM), without a hit: top-dose activity change, negative = inhibition, usual class: inhibitors; note: potency is the fitted concentration of half-maximal effect; % is set by controls: 0 for no effect and ±100 for the full control effect
Target sequence (Q27686 whole entry, looked up): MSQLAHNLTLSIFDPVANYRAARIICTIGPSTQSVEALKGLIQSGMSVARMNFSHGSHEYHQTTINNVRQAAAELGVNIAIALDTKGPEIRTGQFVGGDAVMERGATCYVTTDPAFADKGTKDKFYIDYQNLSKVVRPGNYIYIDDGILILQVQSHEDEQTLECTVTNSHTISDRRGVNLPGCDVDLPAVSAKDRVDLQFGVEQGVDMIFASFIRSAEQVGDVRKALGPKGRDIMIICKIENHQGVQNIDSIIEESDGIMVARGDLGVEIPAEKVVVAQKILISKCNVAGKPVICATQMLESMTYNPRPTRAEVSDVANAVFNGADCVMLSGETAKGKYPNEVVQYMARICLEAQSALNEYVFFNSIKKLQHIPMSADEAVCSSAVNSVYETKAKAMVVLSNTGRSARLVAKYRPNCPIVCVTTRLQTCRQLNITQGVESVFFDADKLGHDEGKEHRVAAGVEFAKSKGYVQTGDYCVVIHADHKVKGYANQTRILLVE
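Purified LmPK (0.1 nM) with 0.5 mM PEP and 0.1 mM ADP in imidazole buffer pH 7.2 with MgCl2/KCl, 1 h at room temperature. ATP formed was read by luciferase luminescence and normalized to no-enzyme and uninhibited controls.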
Cycloheximide cs = counter-screen for Shiga toxin inhibitors: cycloheximide protein synthesis inhibition. max response, %. cell reporter, cycloheximide protein synthesis inhibition counterscreen. AID 2314. hit rate 12% among 300,000; in the data active = max response mostly above about 13%, no sharp cut-off; inactive = mostly below about 14%; note: read at 38.3 µM for the half of the compounds with a filed dose; 0% is about no effect
An asterisk follows results filed as active; ? = inconclusive; · = no result shown; [ ] = remark or other dose. Shown is part of a subset that was picked to be rich in hits. Unless noted, calls come from the whole dose curve; as a rule, active = well fitted curve in the direction sought with a large enough effect; inconclusive = small, poorly fitted or top-dose-only effect, or another doubt; inactive = no such curve, though single readings can be large; an effect the other way counts as inactive or inconclusive.

SMILES | Sm TGR block | Shiga toxin inh | Tb PYK inh | Giardia FBPA inh | LmPK inh | Cycloheximide cs
CCOC(=O)c1c(N)n[nH]c1-c1ccc(OC)cc1 | 3% | -12 | 4% | -1% | -3% | 2
CC(=O)c1ccc(NC(=O)Cn2ncc3c4ccccc4n(Cc4ccccc4)c3c2=O)cc1 | -8% | · | 3% | · | · | ·
O=C(CSc1nnc(-c2ccco2)n1Cc1ccccc1)c1ccc(F)cc1 | ? | 60* | -26% | -2% | 5% | 36*
O=C1/C(=C/Nc2cccc([N+](=O)[O-])c2)CCc2ccccc21 | -16% | 29 | -12% | -30% | -12% | 81*
CCc1ccc(NC(=O)CSc2nnc3[nH]c(=O)cc(-c4ccccc4)n23)cc1 | 3% | · | -5% | · | · | ·
CSc1ccccc1NC(=O)c1cccnc1 | 7% | 11 | -11% | 6% | 0% | 15*
Cc1ccc(S(=O)(=O)Nc2c(Cl)c(Cl)c(O)c3ccccc23)cc1 | 0.32µM* | 47* | · | -10% | 6.3µM* | 34*
C=CCN1C(=O)c2ccc(C(=O)N(CC)CC(=O)Nc3ccc(OC)cc3)cc2C1=O | -2% | · | 2% | · | · | ·
CC(=O)n1cc([C@H]2C=C(C(=O)O)O[C@@H](OCCCCO)C2)c2ccccc21 | ? | -42 | 0% | 0% | 4% | 8
CCOc1cc(/C=C/c2ccc3cccc([N+](=O)[O-])c3n2)ccc1O | -15% | 19 | -4% | -5% | 7% | 13*
CC(C)OCCCn1c(SCC(N)=O)nc2c(sc3ccccc32)c1=O | 5% | · | -11% | · | · | ·
CCc1cccc2c(C(=O)CN3C(=O)NC4(CCCCC4)C3=O)c[nH]c12 | · | · | 3% | · | · | ·
O=C(O)c1cc(-c2ccco2)[nH]n1 | 50µM* | -2 | -15% | ? | 8% | 3
Oc1ccc(Br)cc1CNc1cccc2cccnc12 | -5% | · | -14% | -18% | 1% | 2
O=C(/C=C/c1ccccc1Cl)c1cccnc1 | 13µM* | 3 | -22% | -1% | -16% | 5
COc1ccc(C(C(=O)NC(C)(C)C)N(C(=O)CNC(=O)c2cccs2)c2cccnc2)cc1OC (configuration not stated) | 3% | -7 | 5% | 8% | 3% | -6
COc1ccccc1C(=O)NC(CCSC)C(=O)OCC(=O)N1CCN(S(=O)(=O)c2ccc(C)cc2)CC1 (configuration not stated) | · | · | 4% | · | · | ·
O=C(N/N=C/c1ccccc1O)c1ccc2c(c1)OCO2 | 33% | 96* | -6% | -17% | -9% | 50*
C(=N/n1c2ccccc2c2ccccc21)/c1ccco1 | ? | 10 | -6% | -7% | 2% | 10
Cc1ccc(S(=O)(=O)N2CCC(C(=O)NCCN3CCOCC3)CC2)cc1 | · | · | 2% | · | · | ·
Cc1nc(Cn2c3ccc(NC(=S)NC4CCCCC4)cc3c(=O)n2C)cs1 | · | · | 2% | · | · | ·
COc1ccc(CNC(=O)CSc2nc3ccc(C)cc3[nH]2)cc1 | -4% | 30 | -1% | 4% | 3% | 26*
Cc1ccc(C(=O)c2sc3nsc(C)c3c2N)cc1 | 2% | 155* | -9% | -12% | -2% | 86*
C=C(C)CSc1nc2c(cc1C#N)CCC2 | 4% | 5 | 1% | 2% | -22% | -1
Nc1nnc(SCC(=O)Nc2ccc(Cl)cc2)s1 | 3% | · | -7% | · | · | ·
SMILES | Sm TGR block | Shiga toxin inh | Tb PYK inh | Giardia FBPA inh | LmPK inh | Cycloheximide cs
CCOC(=O)C(=O)CC(=O)c1ccc2c(c1)OCCO2 | 25% | 51 | 2% | -14% | -4% | 30*
Cc1ccc(Cc2cc(C)n[nH]c2=O)cc1 | 30% | -3 | 1% | 4% | 5% | -3
COc1ccc(CCNC(=O)Cn2cc(C(=O)c3ccccc3)c(=O)c3ccc(C)nc32)cc1OC | 10% | · | 2% | · | · | ·
COC(=O)C[C@H]1c2ccccc2[C@H]2C(=C[C@@H](C)[C@H]3C(=O)N(O)C(=O)[C@H]32)N1C(=O)OC | · | · | · | 4%[12.9 µM] | -4%[11.5 µM] | ·
C=C/C(C)=C/CC1C(=C)CCC2C(C)(C(=O)O)CCCC12C (configuration not stated) | 32µM* | -2 | -4% | 11% | 1% | -6
CC(C)CN1CCNC(=O)C1CC(=O)NCCc1cnn(-c2ccccc2)c1 (configuration not stated) | ? | -2 | -2% | -3% | 5% | -3
O=C(Nc1ccccc1C(=O)Nc1ccccc1)c1ccccc1Br | · | · | -5% | · | · | ·
Cc1cccc(C)c1NC(=O)COC(=O)/C=C/c1ccc(S(=O)(=O)N2CCOCC2)cc1 | · | · | 2% | · | · | ·
CN(C(=O)CNC(=O)c1ccc(Br)o1)C1CCCCC1 | -12% | 78* | 7% | 1% | 0% | 21*
COc1ccc(/C=C/C(=O)c2ccc[nH]2)cc1OC | 9% | 51 | 4% | 0% | 0% | 30*
Cc1ccc(NC(=O)c2cc(=O)c3ccccc3o2)cc1 | 15% | 125 | -10% | -1% | 3% | 29*
O=C(O)CSc1nc2c(cnn2-c2ccccc2)c(=O)n1-c1ccc(Br)cc1 | 0% | -8 | 4% | 13% | 12% | -3
O=C(COC(=O)c1ccccc1NC(=O)c1ccco1)NCCC1=CCCCC1 | -20% | 108 | -3% | 5% | -3% | 30*
CCOc1ccc(-c2nonc2NC(=O)COc2ccccc2)cc1 | 8% | · | -1% | · | · | ·
O=C(c1ccc(NC(=O)C2(c3ccccc3)CCCC2)cc1)N1CCOCC1 | 0% | -6 | -2% | 0% | 5% | -1
CCCC(=O)Nc1nc2ccc(OC)cc2s1 | -1% | 104* | 0% | -6% | -6% | 75*
Cc1cc(-n2cnnn2)ccc1C(C)C | -9% | 33 | 2% | 1% | -2% | 23*
C/C(N)=C(/C#N)C(=O)CSc1ccccc1F | 11% | 94* | -8% | 5% | -1% | 34*
COc1ccc(/C=C2\SC(=S)N(CCC(=O)Nc3ccc(C(=O)O)cc3)C2=O)cc1 | 8% | · | 5% | -2% | 4% | -3
COc1ccc(NC2=C(Cl)C(=O)N(c3ccccc3)C2=O)c(OC)c1 | 5.6µM* | -12 | 1% | -21% | -3% | -2
COc1cc(/C=N/NC(=S)Nc2cccc(S(=O)(=O)N(C)C)c2)cc(OC)c1O | -21% | -31 | 3% | -16% | 1% | 13
